Assay outcomes as filed in PubChem BioAssay.
TRHR agonist: activates the human TRH receptor | TRHR cells, calcium flux fluo-8, FDSS agonist mode | hit rate 0.18% among 360,000 | activation, % at 2 µM; also: 0% is about no effect
Target sequence (P34981 whole entry, looked up): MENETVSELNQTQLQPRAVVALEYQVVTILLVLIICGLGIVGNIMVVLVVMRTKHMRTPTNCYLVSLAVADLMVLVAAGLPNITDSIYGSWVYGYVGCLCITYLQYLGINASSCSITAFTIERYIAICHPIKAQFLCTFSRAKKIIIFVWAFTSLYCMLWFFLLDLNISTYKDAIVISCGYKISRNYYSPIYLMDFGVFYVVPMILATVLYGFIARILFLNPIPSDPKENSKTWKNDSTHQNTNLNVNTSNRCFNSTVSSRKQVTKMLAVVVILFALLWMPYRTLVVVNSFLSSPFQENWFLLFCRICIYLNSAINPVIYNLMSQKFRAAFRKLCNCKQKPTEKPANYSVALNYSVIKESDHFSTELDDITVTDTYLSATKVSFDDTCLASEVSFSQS
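Steps: seed TRHR cells overnight; add fluo-8 no-wash Ca dye, RT 30 min–1.5 h; record 10 s baseline; pin-transfer compounds; monitor fluorescence 1 cycle/s for the agonist window. Calcium increases flag candidate agonists.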
D1 potentiator: enhances dopamine response at the human D1 receptor | P21728 | HEK293 TREx D1 cells, calcium flux, dopamine EC20 potentiation | potentiation, % at 10 µM | AID 504651 | hit rate 0.036% among 360,000; in the data active = potentiation above about 30%; also: 0% is about no effect
Epigenetic reg: epigenetic control regulation, reporter derepression; murine LDR cells, GFP reporter derepression, 30 h; Potency, µM (highest dose often 53.9 µM), inactives show at the top dose GFP activation, hits mostly activators; hit rate 0.2% among 280,000; AID 1865; active = well fitted activation curve with a large enough effect; also: potency is read from the fitted curve at half-maximal effect; % of control where 0% means no effect; nearly all actives have a fitted effect of over 60% in size
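Readout is the number of GFP-expressing murine LDR cells, counted by cytometry following washing. Cells were treated with compound for 30 h at 37 C; the stably integrated CMV-GFP locus is normally silent.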
D1 antagonist: blocks dopamine activation of the human D1 receptor. P21728. HEK293 TREx D1 cells, calcium flux, dopamine EC80; hits give low values. activity change, negative = inhibition, % at 10 µM. hit rate 3.2% among 360,000; in the data active = activity change below about -30%; also: % is scaled to controls: 0 for no effect and ±100 for the full control effect
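Kinetic fluorescence of a calcium dye serves as the read-out. D1-expressing Hek293 Trex cells, induced overnight at 30 C, are exposed to compound for 180 s before an EC80 dopamine addition, then read 180 s further.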
D1 ag: activates the human D1 dopamine receptor. P21728. HEK293 T-REx D1 cells, calcium flux, agonist mode. hit rate 1% among 360,000. activation, % at 2 µM. AID 504660; also: 0% is about no effect
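Inducible HEK293 T-REx D1 cells, force-coupled to calcium signalling, were plated at 4000 cells/well with tetracycline and held overnight at 30 C. After no-wash calcium dye loading, compound-evoked calcium rise over 180 s flagged agonists.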
TRHR enhancer: TRH receptor (human) allosteric enhancement; enhancement, % at 2 µM; hit rate 0.66% among 360,000; TRHR cells, fluo-8 calcium fluorescence, EC20 TRH enhancement; AID 493056; in the data active = enhancement above about 30%; also: 0% is about no effect
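TRHR-expressing cells loaded with fluo-8 calcium dye were read kinetically (ex 480/em 530) during compound addition, then stimulated with an EC20 of TRH (10 nM final). Enhancement of the Gq-mediated intracellular calcium response was scored.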
* hit, by the source's call; nt = no result given; [ ] = remark or other dose. Shown are actives, neighbours in structure and some others; about 4.6% of the full set was active somewhere. Rule as the data show it, unless noted: active = activation above about 30%; inactive = the rest.

SMILES	TRHR agonist	D1 potentiator	Epigenetic reg	D1 antagonist	D1 ag	TRHR enhancer
Cc1ccc2c(CC(=O)N3CCN(c4cccc(Cl)c4)CC3)coc2c1	1	3	-2%	2	5	5
Cc1ccc(NC(=O)CSc2n[nH]c(-c3cccnc3)n2)c(Br)c1	-1	nt	nt	-32*	7	4
Cc1cc(/C=C/c2ccc3cc(N(C)C)ccc3[n+]2C)c(C)n1-c1ccccc1	nt	nt	22µM*	nt	nt	nt
COC(=O)c1ccccc1-c1c2ccc(=N)cc-2oc2cc(N)ccc12	198*	-5	nt	-56*	507*	-18
CC(C)CNCC(=O)N1c2ccccc2Sc2ccccc21	nt	nt	-1%	nt	nt	nt
CCOC(=O)c1ccc(NCc2ccc3c(c2)OCO3)cc1	-1	-3	0%	-27	6	1
COc1ccc(CNC(=O)c2ccc(-c3nc(CSc4ccccc4)c(C)o3)cc2)c(OC)c1	1	-2	4%	-8	3	-2
Cc1nc(N2CCCC2)c2c(C(=O)Nc3cccc(C)c3C)c(C)oc2n1	0	-5	-1%	-5	0	-2
O=C(CCn1c(=O)[nH]c2ccsc2c1=O)N1CCN(c2cccc(Cl)c2)CC1	-2	-7	0%	-50*	1	8
Cc1c(Cl)cccc1NC(=O)CSc1ncccc1C(=O)Oc1ccccc1Cl	1	-1	-1%	27	7	5
CC(NC(=O)COC(=O)c1ccc(N(C)C)cc1)c1ccccc1 (centres undefined)	0	-8	0%	-70*	0	2
O=[N+]([O-])c1cccc(-c2ccc(C(=S)N3CCOCC3)o2)c1	0	-2	3%	-35*	0	4
COc1ccccc1Oc1nc2c(C)cccn2c(=O)c1/C=C(\C#N)c1nc2ccccc2[nH]1	0	-2	13µM*	-24	-1	-1
O=C(CCS(=O)(=O)c1nc(-c2ccc3c(c2)OCO3)cc(C(F)(F)F)n1)Nc1ccc(Br)cc1	0	3	-1%	-13	3	-3
Clc1ccc(CNc2ncccn2)cc1	-1	-2	nt	7	2	-3
C=CCOC(=O)C1=C(C)NC(SC)=C(C#N)C1c1cccs1 (centres undefined)	-1	-6	7%	-20	0	-10
COc1ccc(-c2nc(C(=O)O)cs2)cc1OC	0	-7	-3%	-36*	8	0
CNC(=O)c1ccccc1NC(=O)C1CC(=O)N(C(C)C)C1 (centres undefined)	1	-1	nt	9	0	37*
CNc1cc(C)nc(N2CCOCC2)n1	2	1	5%	-1	2	-1
CCN(CCCNC(=O)c1cc2cc3cc(C)ccc3nc2s1)c1cccc(C)c1	0	3	-2%	2	1	-1
COC(=O)c1ccc(NC2CC(=O)N(c3ccccc3C)C2=O)cc1 (centres undefined)	0	-6	3%	-33*	5	-1
O=c1cc(CN2CCN(S(=O)(=O)c3ccc(Cl)cc3)CC2)nc2sc(-c3ccccc3F)nn12	0	-3	0%	-37*	-1	-3
CCCCSc1nnc2c(n1)[nH]c1ccccc12	0	0	-1%	-9	-1	3
Cc1ccc(Cn2nnc(C(=O)Nc3cc(C)ccc3C)c2N)cc1	5	5	0%	4	40*	-1
O=C1c2ccccc2-c2onc3ccc(NCCCn4ccnc4)c1c23	112*	4	0%	-14	208*	2
SMILES	TRHR agonist	D1 potentiator	Epigenetic reg	D1 antagonist	D1 ag	TRHR enhancer
CCN(CC)S(=O)(=O)c1cccc(C(=O)N/N=C2\CC(=O)CC(C)(C)C2)c1	3	-2	-1%	-18	4	-5
Cc1ccc(N(C)S(=O)(=O)c2cccc(C(=O)Nc3ccc(C)cn3)c2)cc1	0	4	nt	-88*	3	2
Cc1ccc(Cn2nc(C)c(NC(=O)C3(C)CC3(Br)Br)c2C)cc1 (centres undefined)	0	-4	-1%	-38*	0	6
CC(C)CNC(=O)c1ccccc1NC(=O)CCSc1ccccc1	1	-3	-1%	-9	1	1
Cn1nc(C(F)(F)F)c(CO)c1Sc1ccc(F)cc1	0	1	1%	12	1	30*
COc1ccc(C(=O)C2CCN(C(=O)c3ccc(C)cc3)CC2)cc1	-1	-1	-1%	-21	4	-5
O=[N+]([O-])c1cccc(S(=O)(=O)c2ccc(NCCO)c([N+](=O)[O-])c2)c1	0	-2	-1%	-44*	6	-11
CCOc1ccccc1C(=O)NCC(=O)Nc1ccc(-c2ccccc2)cc1	1	-2	nt	5	0	6
COc1ccc(N2CC(NC(=O)C(=O)c3c[nH]c4ccccc34)CC2=O)cc1 (centres undefined)	0	-4	4%	nt	2	1
CCCSc1nsc(NC(=O)Nc2ccc(F)cc2F)n1	0	-8	nt	-60*	33*	16
COc1ccc(-c2cc3nc(C)c(CCC(=O)Nc4ccc(F)cc4F)c(C)n3n2)c(OC)c1	0	3	-1%	-8	0	3
Cc1ccccc1CNC(=O)c1ccc(CS(=O)Cc2ccc(Cl)cc2)o1 (centres undefined)	-1	-4	-2%	6	1	1
CC(C)CO/N=C1/[C@H]2O[C@@H]2[C@@H](O)[C@H]2[C@H]1CCn1c(=O)n(Cc3cc4c(cc3Cl)OCO4)c(=O)n12	nt	nt	0%[10.1 µM]	nt	nt	nt
Cc1ccc2c(c1)C1CN(C)CCC1N2C(=O)c1ccc(Cl)c(S(=O)(=O)N2CCOCC2)c1 (centres undefined)	1	-5	6%	-45*	2	-2
Cc1cc2c(s1)c1cnn(Cc3c(F)cc(F)cc3F)c(=O)c1n2C	0	3	nt	4	0	-2
COC(=O)[C@@]1(Cc2ccccc2)[C@H]2c3cc(C(=O)N4CCCC4)n(Cc4ccccc4)c3C[C@H]2CN1C(=O)c1ccccc1	nt	nt	5%	nt	nt	nt
COc1ccc(NC(=O)N(C2CCCCC2)C(C)c2ccco2)c(OC)c1 (centres undefined)	0	-18	-1%	-78*	1	-19
CC1(c2ccc(OC(F)F)cc2)NC(=O)N(CC(=O)Nc2cccnc2Cl)C1=O (centres undefined)	6	5	nt	-62*	73*	7
